Screening results (PubChem BioAssay)
In the library only some 12% were active in any assay of this set; here they are far more common.
AmpC inh detg: blocks E. coli AmpC beta-lactamase in detergent assay. P00811. AmpC hydrolysis of nitrocefin, absorbance 480 nm, 0.01% Triton. Potency, µM (titrated, usually from 114 µM), usual class: inhibitors. hit rate 0.041% among 370,000. AID 485294; further: nearly all actives have a fitted effect of over 25% in size
Target sequence (P00811 whole entry, looked up): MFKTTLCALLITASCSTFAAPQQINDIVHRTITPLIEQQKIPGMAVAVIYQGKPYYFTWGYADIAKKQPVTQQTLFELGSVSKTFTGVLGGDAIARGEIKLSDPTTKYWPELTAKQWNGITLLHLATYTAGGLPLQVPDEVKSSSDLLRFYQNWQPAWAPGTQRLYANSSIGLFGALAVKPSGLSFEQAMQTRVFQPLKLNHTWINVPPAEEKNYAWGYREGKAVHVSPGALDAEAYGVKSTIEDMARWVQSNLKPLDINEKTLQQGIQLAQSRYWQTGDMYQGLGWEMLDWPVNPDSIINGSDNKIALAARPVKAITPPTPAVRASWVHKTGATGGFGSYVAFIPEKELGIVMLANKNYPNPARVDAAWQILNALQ
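20 mM phosphate pH 7.0 + 0.01% (detergent screen) or 0.0001% Triton X-100; 5.3 nM AmpC reagent; cpd preinc 15 min RT; nitrocefin (800 uM stock) to start; A480 q20 s × 4 min; Activity was normalised to no-enzyme and no-compound control wells.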
Pf growth 96h: P. falciparum growth inhibition at 96 hour, primary screen for plastid delayed-death inhibitors. P. falciparum luciferase reporter growth, 96 h. Potency, µM (top dose mostly 28.7 µM), usual class: inhibitors. hit rate 6.9% among 320,000. AID 504834
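Delayed-death screen, second-generation endpoint: infected erythrocytes, 2% hematocrit, 0.05% parasitemia final; 96 hours at 37 C, 5% CO2; luciferase detection reagent; luminescence decrease equals reduced growth.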
Pf growth 48h: inhibits P. falciparum growth in the first generation, 48 h. hit rate 5.9% among 310,000. P. falciparum luciferase growth in erythrocytes, 48 h. Potency, µM (doses to about 28.7 µM), actives largely listed as inhibitors
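Luciferase-expressing P. falciparum in infected erythrocytes (2% hematocrit, 0.1% parasitemia final) in RPMI 1640/0.5% Albumax were exposed to compound for 48 hours at 37 C, 5% CO2; growth read as luminescence.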
Sm TGR inh: inhibitors of Schistosoma mansoni thioredoxin glutathione reductase; Potency, µM (doses to about 114 µM), usual class: inhibitors; Q962Y6; purified TGR, DTNB reduction, TNB absorbance 405 nm; hit rate 3% among 360,000; further: nearly all actives have a fitted effect of over 60% in size
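Kinetic colorimetric format: TGR-catalysed, NADPH-driven DTNB reduction monitored via TNB absorbance. Enzyme dispensed at 20 nM; compound exposure 15 min at room temperature before reaction start.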
AmpC inh no detg: AmpC beta-lactamase inhibition without detergent. AmpC nitrocefin hydrolysis, absorbance 480 nm, 0.0001% Triton. hit rate 0.52% among 330,000. P00811. Potency, µM (doses to about 57.1 µM), hits mostly inhibitors; further: nearly all actives have a fitted effect of over 20% in size
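20 mM phosphate pH 7.0 + 0.01% (detergent screen) or 0.0001% Triton X-100; 5.3 nM AmpC reagent; cpd preinc 15 min RT; nitrocefin (800 uM stock) to start; A480 q20 s × 4 min; Activity was normalised to no-enzyme and no-compound control wells.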
SARS PLP yeast: blocks SARS-CoV papain-like protease in a yeast assay | S. cerevisiae expressing SARS-CoV PLpro, growth rescue | Potency, µM (top dose mostly 32.9 µM), most hits filed as activators | hit rate 0.19% among 330,000 | AID 485353; calls by dose curve; further: nearly all actives have a fitted effect of over 55% in size
Of the large screens only hits and unclear results are named; the others gave an inactive call. Unless noted, the call rests on the fitted dose curve; in most records, active means well fitted curve in the direction sought with a large enough effect; inconclusive means small, poorly fitted or top-dose-only effect, or another doubt; inactive means no such curve, though single readings can be large; an effect the other way counts as inactive or inconclusive.

N=c1n(CCN2CCCCC2)c2ccccc2n1CC(O)c1ccc(Cl)c(Cl)c1 (stereo not drawn)	Pf growth 96h 0.294µM (no result: Pf growth 48h)
COc1ccccc1NC(=O)CSc1oc(-c2ccccc2)nc1S(=O)(=O)c1ccccc1	none (no result: Pf growth 96h, Pf growth 48h, AmpC inh no detg, SARS PLP yeast)
O=C(c1ccc2c(c1)OCO2)N1CCC2(CC1)Oc1ccc(Cl)cc1C(=O)C21CC(c2cccnc2)=NO1 (stereo not drawn)	Pf growth 96h 13µM, Pf growth 48h 12µM
C=CCN(CC=C)C(=S)NC(=O)Cc1cccc2ccccc12	Pf growth 96h 4.1µM, Pf growth 48h inconclusive
COc1cc(C(=O)Nc2nonc2-c2ccc(Cl)cc2)cc(OC)c1OC	none (no result: Pf growth 96h, Pf growth 48h, AmpC inh no detg, SARS PLP yeast)
Cc1nn(-c2ccccc2)c2nc(C3CC3)cc(C(=O)Nc3cccc(F)c3)c12	none (no result: Pf growth 96h, Pf growth 48h, AmpC inh no detg, SARS PLP yeast)
C=CCOc1ccc(/C=N/O)cc1Cl	Pf growth 96h 3.3µM
Cc1c(/C(O)=C2\C(=O)C(=O)N(CCN(C)C)C2c2ccccc2)cnn1-c1ccccc1 (stereo not drawn)	Sm TGR inh 13µM
Cc1cc(C)cc(N=Cc2c(O)c3ccccc3oc2=O)c1	Pf growth 96h inconclusive
O=C1C2C3C=CC(CC3)C2C(=O)N1/N=C/c1ccccc1O (stereo not drawn)	SARS PLP yeast 5.6µM
Cc1cccc(NC(=O)c2nc[nH]c2C(=O)N[C@@H](CCCCNC(=O)OC(C)(C)C)C(=O)OC(C)(C)C)c1	Pf growth 96h 6.6µM, Pf growth 48h 4.7µM
CCn1c(=O)c2cc(C(=O)NC(C)C)sc2c2ccccc21	Pf growth 96h inconclusive
CC(CNC(=O)c1ccc(C#N)cc1)NC(=O)c1ccc(C#N)cc1 (stereo not drawn)	none
COc1ccc(CC(=O)NCC(c2cccs2)S(=O)(=O)c2ccc(C)cc2)cc1 (stereo not drawn)	none (no result: Pf growth 96h, Pf growth 48h, AmpC inh no detg, SARS PLP yeast)
COc1ccccc1-c1nc2cc3ccccc3cc2nc1-c1ccccc1OC	Pf growth 96h 12µM, Pf growth 48h inconclusive
CCOc1ccc(-c2cc(CCCC(=O)NCCc3ccc(OCC)c(OCC)c3)no2)cc1	none (no result: Pf growth 96h, Pf growth 48h, AmpC inh no detg, SARS PLP yeast)
CC(NC(=O)/C=C/c1ccco1)c1nc2ccccc2n1Cc1c(Cl)cccc1Cl (stereo not drawn)	Pf growth 96h inconclusive, Pf growth 48h inconclusive, Sm TGR inh 25.1µM
COc1cccc(CN2CCC(CO)(CC3CCCCO3)CC2)c1 (stereo not drawn)	Pf growth 96h 9.28µM
CC(Oc1ccc(Cl)cc1)C(=O)Nc1ccc(S(=O)(=O)Nc2nccs2)cc1 (stereo not drawn)	none
Cc1nn(Cc2ccc(Cl)c(Cl)c2)c(C)c1NC(=O)c1noc2c1CCCCC2	Pf growth 96h 6.6µM
COc1ccccc1C1c2ccc3ccccc3c2Oc2ncn(CCCO)c(=N)c21 (stereo not drawn)	Pf growth 96h 2.6µM, Pf growth 48h 7.4µM
Cc1ccc(N2CCN(c3ccc(NCc4nc5ccccc5n4C)cc3)CC2)cc1	AmpC inh detg inconclusive, Pf growth 96h 5.2µM, Pf growth 48h 13µM
CCOC(=O)c1ccc(Nc2nc(C)cc(C)n2)cc1	none
CCC(=O)Nc1nnc(S(=O)(=O)N(C)Cc2ccco2)s1	Pf growth 96h inconclusive, Sm TGR inh 35µM
O=C(CNS(=O)(=O)c1ccc(Cl)cc1)N1CCN(c2ccc(F)cc2)CC1	none (no result: AmpC inh detg, Pf growth 96h, Pf growth 48h, Sm TGR inh)
CN(C)S(=O)(=O)c1ccccc1N=C=S	Sm TGR inh 16µM
COc1ccc2ncc3c(-c4ccc(C)c(C)c4)nn(CC(=O)Nc4ccccc4)c3c2c1	none (no result: Pf growth 96h, Pf growth 48h, AmpC inh no detg, SARS PLP yeast)
CSCCC(C(=O)NCc1cccs1)N1C(=O)c2ccccc2C1=O (stereo not drawn)	none (no result: Pf growth 48h)
CC(=O)c1cccc(Nc2cc(C)nc3c(C)cc(C)cc23)c1	Pf growth 96h inconclusive, Pf growth 48h 9.3µM
N[C@@H](Cc1c[nH]c2ccccc12)C(=O)O	Pf growth 96h inconclusive, Sm TGR inh 14.1µM
Cc1ccc(S(=O)(=O)NCCC(=O)Nc2cc(S(=O)(=O)N(C)C)ccc2C)cc1C	none
CC(=O)Nc1ccc(Sc2ncnc3scc(-c4ccccc4)c23)cc1	Pf growth 96h inconclusive
COc1ccc(-c2cn(-c3ccc(SC(F)F)cc3)c3[n+]2CCC3)cc1OC	Pf growth 96h inconclusive, Pf growth 48h inconclusive
Cc1cccc(N2CCn3c2nc2c3c(=O)n(C/C=C/c3ccccc3)c(=O)n2C)c1	none (no result: Pf growth 96h, Pf growth 48h, AmpC inh no detg, SARS PLP yeast)
Cc1cc(C)cc(Nc2ccc([N+](=O)[O-])nc2[N+](=O)[O-])c1	Pf growth 96h inconclusive, Pf growth 48h inconclusive, Sm TGR inh inconclusive
CN(C)C(=O)CSc1nnc(-c2ccncc2)n1Cc1ccco1	Pf growth 96h inconclusive
CC1CCc2nn(CC(=O)NCCN3CCCCC3C)cc2C1 (stereo not drawn)	AmpC inh no detg 28µM
CNS(=O)(=O)c1cccc(C(=O)OCc2cc(=O)n3cc(Br)ccc3n2)c1	none
c1ccc(CCNc2ncnc3scc(C4COc5ccccc5O4)c23)cc1 (stereo not drawn)	Pf growth 96h 14.7µM (no result: Pf growth 48h)
CC1C(=O)N2CCCc3cc(S(=O)(=O)N4CCN(c5ccccc5F)CC4)cc1c32 (stereo not drawn)	Pf growth 48h 11.7µM
